# Laboratory results reported in PubChem BioAssay.
# Active and inactive are the calls of the source. Unless noted, the rule behind the calls is not given here.
# Key:
# [1] = test system: Wnt5a (protein binding on small-molecule microarray); assay: small molecules binding Wnt5a protein – biophysical, small-molecule microarray, 635/667 nm fluorescence, primary screen (AID 1142); settings: 635 nm fluorescence, higher = more signal;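 note: fluorescence read at 667 nm with signal to noise per printed feature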
# [2] = ATP-based viability of Huh7 replicon cells – cell-based, CellTiter-Glo luminescence, basal, 48 h, cytotoxicity control for HCV replication inhibitor project, primary screen (AID 1143); settings: higher = more signal, called active from +8 up or from −8 down;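 note: Huh7 hepatoma cells carrying a hepatitis C replication reporter with no stimulus; test concentration not given here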
# [3] = Pseudomonas biofilm growth suppression – PAO1 strain, BacTiter-Glo luminescence, LB-PBS, primary screen (AID 1144); settings: P. aeruginosa PAO1 biofilm, 12 h, higher = more signal
# [4] = basal CRE-LacZ reporter activity in PC12 – cell-based, unstimulated, primary screen (AID 1145); settings: no forskolin, luminescence, 4.5 h, higher = more signal, called active from +8 up or from −8 down
# [5] = forskolin-driven CRE-LacZ activity in PC12 – cell-based, CRE-LacZ reporter, forskolin-stimulated, primary screen (AID 1146); settings: luminescence, 4.5 h, higher = more signal, called active from +8 up or from −8 down;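 note: PC12 cells with 6xCRE LacZ reporter stimulated by forskolin 10 µM; beta-galactosidase reporter signal reflecting CREB driven transcription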
# [6] = target: Streptavidin (Streptomyces avidinii) (UniProt P22629); assay: compounds binding control protein streptavidin – biophysical, small-molecule microarray, 635/667 nm fluorescence, artefact control for SMM compound annotation, primary screen (AID 1147); settings: higher = more signal;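 note: signal reflects streptavidin binding to arrayed compounds as a control protein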
# [7] = probe aInhba binding on compound microarray – biochemical, small-molecule microarray, 635/667 nm fluorescence, primary screen (AID 1148); settings: higher = more signal;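 note: score merges 667nm spot fluorescence with signal-to-noise for antibody binding to printed compounds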
# Torsin-1A (Homo sapiens) [8] = target: Torsin-1A (Homo sapiens) (UniProt O14656); assay: TOR1A wild-type binding on microarray – cell lysate, small-molecule microarray, lysate, 635/667 nm, primary screen (AID 1149); settings: COS7 hTOR1A-WT lysate, 635 nm fluorescence, higher = more signal
# Torsin-1A (Homo sapiens) [9] = target: Torsin-1A (Homo sapiens) (UniProt O14656); assay: torsin A mutant lysate binding on microarrays – cell lysate, small-molecule microarray, COS7 lysate, 635/667 nm fluorescence, primary screen (AID 1150); settings: COS7 hTOR1A mutant lysate, 635 nm fluorescence, higher = more signal;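 note: score pools 667 nm emission and signal to noise measuring lysate protein binding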
# [10] = test system: Sonic hedgehog protein (Shh); assay: Sonic hedgehog microarray binding compounds – biochemical, small-molecule microarray, 635/667 nm fluorescence, primary screen (AID 1151); settings: 635 nm fluorescence, higher = more signal;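 note: Shh protein binding to compounds spotted on small-molecule microarray slides; score combines spot fluorescence intensity with signal-to-noise across triplicate slides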
# [11] = optical density shifts of acrAB sulA E. coli – strain DRC41, OD650, 48 h, E. coli filamentation inducer project, primary screen (AID 1152); settings: higher = more signal, called active from +8 up or from −8 down;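 note: E. coli MC1000 strain DRC41 lacking acrAB efflux pump and sulA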
# [12] = probe aLefty1 binding on compound microarray – biochemical, small-molecule microarray, 635/667 nm fluorescence, primary screen (AID 1153); settings: higher = more signal;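 note: score merges spot fluorescence with signal-to-noise ratio from the scanned slide images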
# [13] = plasmodial surface anion channel blockers, osmotic lysis – cell-based, P. falciparum Indochina, OD700, 1 h, primary screen (AID 1154); settings: P. falciparum Indochina infected RBC osmotic lysis, higher = more signal, called active from +8 up or from −8 down
# [14] = plasmodial surface anion channel blockers, osmotic lysis – cell-based, P. falciparum Indochina, OD700, 2 h, primary screen (AID 1155);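 note: lysis reports solute entry through the parasite surface anion channel PSAC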; settings: P. falciparum Indochina infected erythrocytes, higher = more signal, called active from +8 up or from −8 down
# [15] = changes in parasitized red cell lysis, either direction – P. falciparum Indochina, OD700, 3 h, PSAC antagonist project, primary screen (AID 1156); settings: P. falciparum-infected erythrocytes, osmotic lysis, higher = more signal, called active from +8 up or from −8 down
# [16] = plasmodial surface anion channel blockers, osmotic lysis – cell-based, P. falciparum Indochina, OD700, 18 h, primary screen (AID 1157); settings: P. falciparum Indochina infected erythrocytes, osmotic lysis OD700, 18 h; higher = more signal, called active from +8 up or from −8 down
# [17] = S6 kinase pathway phospho-S6 level changes – cell-based, A549, cytoblot, luminescence, serum-stimulated, primary screen (AID 1158); settings: 5 h, higher = more signal;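 note: serum-stimulated A549 lung adenocarcinoma cells; signal is phosphorylated S6 detected by cytoblot immunostaining with HRP secondary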
# [18] = target: NADPH oxidase 2 (Homo sapiens) (UniProt P04839); assay: compounds shifting NOX2 Amplex Red fluorescence – cell-based, HEK293-NOX2, PMA-stimulated, NOX inhibitor project, primary screen (AID 1159); settings: 45 min, higher = more signal, called active from +8 up or from −8 down; note: test concentration not given here
# [19] = target: NADPH oxidase 4 (Homo sapiens) (UniProt Q9NPH5); assay: compounds shifting NOX4 Amplex Red fluorescence – cell-based, HEK293-NOX4, tetracycline-induced, NOX inhibitor project, primary screen (AID 1160); settings: HEK293-NOX4, Amplex Red H2O2 fluorescence, 45 min; higher = more signal, called active from +8 up or from −8 down
# [20] = target: NADPH oxidase 5 (Homo sapiens) (UniProt Q96PH1); assay: compounds shifting NOX5 Amplex Red fluorescence – cell-based, HEK293-NOX5, NOX inhibitor project, primary screen (AID 1161); settings: HEK293-NOX5, ionomycin, 45 min, higher = more signal
# Sequence of NADPH oxidase 5 (Homo sapiens) (Q96PH1 whole entry, looked up): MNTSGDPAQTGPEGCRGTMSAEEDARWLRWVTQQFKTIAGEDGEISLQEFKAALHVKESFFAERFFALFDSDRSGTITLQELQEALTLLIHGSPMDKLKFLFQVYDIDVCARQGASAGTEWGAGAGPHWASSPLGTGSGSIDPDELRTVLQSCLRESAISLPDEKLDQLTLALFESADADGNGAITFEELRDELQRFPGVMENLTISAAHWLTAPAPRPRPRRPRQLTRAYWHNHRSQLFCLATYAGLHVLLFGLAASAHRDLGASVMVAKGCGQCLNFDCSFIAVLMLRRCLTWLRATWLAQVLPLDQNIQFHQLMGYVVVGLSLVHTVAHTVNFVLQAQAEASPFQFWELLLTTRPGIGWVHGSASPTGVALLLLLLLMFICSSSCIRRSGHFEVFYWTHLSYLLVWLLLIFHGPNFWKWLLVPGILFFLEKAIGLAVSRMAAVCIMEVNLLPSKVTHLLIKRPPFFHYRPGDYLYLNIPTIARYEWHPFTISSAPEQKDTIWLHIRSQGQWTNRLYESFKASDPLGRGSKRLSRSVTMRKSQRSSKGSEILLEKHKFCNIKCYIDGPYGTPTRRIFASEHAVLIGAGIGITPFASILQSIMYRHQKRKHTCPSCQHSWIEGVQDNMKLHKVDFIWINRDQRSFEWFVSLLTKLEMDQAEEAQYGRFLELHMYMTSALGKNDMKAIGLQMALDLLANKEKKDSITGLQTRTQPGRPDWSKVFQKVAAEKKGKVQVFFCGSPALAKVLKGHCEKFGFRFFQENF
# Sequence of NADPH oxidase 2 (Homo sapiens) (P04839 whole entry, looked up): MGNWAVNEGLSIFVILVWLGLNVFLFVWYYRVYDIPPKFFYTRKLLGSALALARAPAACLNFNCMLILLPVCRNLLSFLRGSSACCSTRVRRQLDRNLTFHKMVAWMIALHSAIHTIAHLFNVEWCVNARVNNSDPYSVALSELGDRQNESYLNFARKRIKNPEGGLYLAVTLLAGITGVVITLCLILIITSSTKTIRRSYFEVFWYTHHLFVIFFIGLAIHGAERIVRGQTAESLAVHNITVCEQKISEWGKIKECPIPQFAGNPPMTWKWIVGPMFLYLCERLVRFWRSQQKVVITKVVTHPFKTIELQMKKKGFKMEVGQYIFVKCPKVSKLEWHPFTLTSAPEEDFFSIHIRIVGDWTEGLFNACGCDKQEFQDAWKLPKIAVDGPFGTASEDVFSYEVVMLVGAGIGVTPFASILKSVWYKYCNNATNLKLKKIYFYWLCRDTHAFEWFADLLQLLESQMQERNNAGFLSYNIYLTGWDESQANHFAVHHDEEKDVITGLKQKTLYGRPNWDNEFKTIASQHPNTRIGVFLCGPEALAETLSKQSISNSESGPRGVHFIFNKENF
# Sequence of NADPH oxidase 4 (Homo sapiens) (Q9NPH5 whole entry, looked up): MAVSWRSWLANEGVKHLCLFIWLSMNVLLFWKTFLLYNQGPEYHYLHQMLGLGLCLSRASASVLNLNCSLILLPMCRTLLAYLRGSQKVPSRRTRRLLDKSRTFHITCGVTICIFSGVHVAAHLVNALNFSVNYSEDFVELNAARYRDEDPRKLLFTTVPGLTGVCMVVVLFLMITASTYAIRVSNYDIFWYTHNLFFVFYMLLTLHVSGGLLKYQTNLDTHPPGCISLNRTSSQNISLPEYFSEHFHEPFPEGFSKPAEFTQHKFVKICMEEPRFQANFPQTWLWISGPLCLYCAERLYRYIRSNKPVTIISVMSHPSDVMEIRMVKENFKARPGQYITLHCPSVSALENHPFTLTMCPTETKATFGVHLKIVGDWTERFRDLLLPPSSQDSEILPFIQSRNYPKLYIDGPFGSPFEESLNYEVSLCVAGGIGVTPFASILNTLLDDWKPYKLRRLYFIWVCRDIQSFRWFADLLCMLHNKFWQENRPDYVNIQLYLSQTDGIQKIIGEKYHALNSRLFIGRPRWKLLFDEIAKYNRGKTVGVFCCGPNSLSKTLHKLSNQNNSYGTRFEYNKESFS
# Sequence of Streptavidin (Streptomyces avidinii) (P22629 whole entry, looked up): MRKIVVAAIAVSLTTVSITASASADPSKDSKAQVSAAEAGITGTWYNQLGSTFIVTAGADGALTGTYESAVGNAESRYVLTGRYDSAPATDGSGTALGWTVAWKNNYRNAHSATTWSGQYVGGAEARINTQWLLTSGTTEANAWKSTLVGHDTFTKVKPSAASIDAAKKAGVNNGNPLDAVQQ
# Sequence of Torsin-1A (Homo sapiens) (O14656 whole entry, looked up): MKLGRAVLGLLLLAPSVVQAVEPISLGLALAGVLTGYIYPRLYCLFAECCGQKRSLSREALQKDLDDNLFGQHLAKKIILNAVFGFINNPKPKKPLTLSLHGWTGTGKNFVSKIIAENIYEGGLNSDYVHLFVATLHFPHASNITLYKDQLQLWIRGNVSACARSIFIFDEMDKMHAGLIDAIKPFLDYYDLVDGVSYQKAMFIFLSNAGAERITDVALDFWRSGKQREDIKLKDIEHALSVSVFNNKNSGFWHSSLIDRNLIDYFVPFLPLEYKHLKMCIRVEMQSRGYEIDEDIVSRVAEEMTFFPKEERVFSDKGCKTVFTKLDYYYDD
Compound,composite z-score [1],z-score [2],z-score [3],z-score [4],z-score [5],composite z-score [6],composite z-score [7],composite z-score (Torsin-1A (Homo sapiens) [8]),composite z-score (Torsin-1A (Homo sapiens) [9]),composite z-score [10],z-score [11],composite z-score [12],z-score [13],z-score [14],z-score [15],z-score [16],z-score [17],z-score [18],z-score [19],z-score [20]
O=C1C2C=CC(C(O)c3ccccn3)N(Nc3ccccc3F)C2C(=O)N1c1ccccc1 (stereo not given),-0.0672,0.894 (inactive),-0.62 (inactive),-0.708 (inactive),0.901 (inactive),0.429,-0.0986,0.456,0.432,-0.461,-0.882 (inactive),-0.133,0.671 (inactive),0.571 (inactive),0.42 (inactive),1.19 (inactive),-0.725,-1.63 (inactive),-3.57 (inactive),-1.54
O=S(=O)(NCCCO)c1ccc(Br)cc1,0.191,-1.52 (inactive),-0.658 (inactive),-0.198 (inactive),-0.472 (inactive),0.587,-0.024,0.729,0.783,0.533,0.949 (inactive),0.103,0.168 (inactive),-0.852 (inactive),-1.21 (inactive),-1.71 (inactive),0.679,-1.2 (inactive),-0.0431 (inactive),0.102
C=CCNC(=O)[C@H]1[C@@H]2C(=O)O[C@@H](c3ccccc3)[C@@H](c3ccccc3)N2[C@@H](c2ccc(OCCO)cc2)[C@]12C(=O)N(C(=O)OCCOC)c1ccc(C#CC3(O)CCCCCC3)cc12,0.558,-2.88 (inactive),-0.148 (inactive),0.761 (inactive),0.309 (inactive),0.37,0.569,1.79,0.907,1.65,0.838 (inactive),0.658,1.92 (inactive),0.742 (inactive),0.0102 (inactive),0.509 (inactive),0.0127,1.56 (inactive),0.972 (inactive),1.02
COC(=O)[C@@]1(Cc2ccc(OC)cc2)[C@H]2c3cc(C(=O)N(C)C)n(CCSCCO)c3C[C@H]2CN1C(=O)c1ccccc1,0.706,-2.19 (inactive),0.565 (inactive),-0.954 (inactive),0.325 (inactive),0.872,0.351,-0.101,0.199,-0.824,-0.641 (inactive),0.0391,2.02 (inactive),0.0187 (inactive),0.453 (inactive),0.641 (inactive),-0.368,0.393 (inactive),0.978 (inactive),-0.24
[N-]=[N+]=NCc1ccccc1C[C@]1(C(=O)NCCN2CCOCC2)N=C(c2ccc(OCCCO)cc2)O[C@H]1c1ccccc1CN=[N+]=[N-],0.888,-6.14 (inactive),-1.12 (inactive),1.34 (inactive),-0.887 (inactive),0.803,0.0155,0.0892,0.938,1.45,1.26 (inactive),0.453,20.7 (active),3.07 (inactive),0.58 (inactive),0.669 (inactive),2.75,-4.56 (inactive),-2.27 (inactive),-1.27
CCOC(=O)C1=C[C@@H](C(C)(C)C)N(S(=O)(=O)c2ccc(C)cc2)[C@H]1c1ccc(Cl)c(Cl)c1,0.28,-4.01 (inactive),0.599 (inactive),0.229 (inactive),0.303 (inactive),1.04,0.196,0.126,0.837,0.202,-1.27 (inactive),0.157,1.92 (inactive),1.15 (inactive),-0.335 (inactive),0.659 (inactive),-0.359,-0.739 (inactive),0.0493 (inactive),0.263
C[n+]1ccc2ccc(O)cc2c1,0.247,-0.289 (inactive),0.125 (inactive),0.389 (inactive),-0.287 (inactive),-0.426,-0.0405,2.27,1.19,1.95,0.0539 (inactive),-0.109,0.907 (inactive),0.557 (inactive),1.95 (inactive),0.374 (inactive),0.387,-0.469 (inactive),-0.566 (inactive),0.0145
O=C1C[C@@](C(=O)O)(c2ccc([N+](=O)[O-])cc2)[C@@H](c2ccc(CO)cc2I)N1C1CCCCC1,0.45,-4.77 (inactive),-2.27 (inactive),-0.619 (inactive),-0.598 (inactive),0.988,0.0905,-0.757,0.206,-0.196,1.52 (inactive),0.208,17.5 (active),2.77 (inactive),3.02 (inactive),0.202 (inactive),1.84,1.46 (inactive),-2.82 (inactive),-1.78
CCCC[C@H]1OB(O)C[C@H]2C1=C(C)Cn1c(=O)n(-c3ccccc3)c(=O)n12,0.0677,0.007 (inactive),-0.444 (inactive),0.222 (inactive),-0.251 (inactive),-0.124,0.0301,0.363,-0.0931,0.759,-2.02 (inactive),-0.677,0.0016 (inactive),0.408 (inactive),0.393 (inactive),0.181 (inactive),0.441,-0.59 (inactive),-0.181 (inactive),-0.278
